Consider 62 compounds from PubChem BioAssay AID1850 (Southern Research Specialized Biocontainment Screening …, 2009).

Each structure is given as a SMILES string. Among all 310,000 compounds or so, about 1,000 (0.32%) were called active. These entries were drawn from the full list. Measured potencies and affinities stand elsewhere. A number with no mark means an inactive call. How the calls were made is not given here.

The nature of this assay: Inhibition of PhoP regulon, Salmonella typhi GFP reporter cells, confirmation, 4 h (AID 1850).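 Further: 0% = induced wells with vehicle and 100% = uninduced wells.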 The conditions noted are these: Salmonella Typhi PhoP-promoter GFP reporter, fluorescence, at 50 µM, stronger effect = higher value.
As usually defined, the inhibition is the drop in the measured response relative to a control, in per cent. As for `CC1CN(c2oc(-c3ccco3)nc2C#N)CC(C)O1` (configuration not stated), the inhibition was 6.8%. The figure for `C/C(=N\N=C(N)N)c1ccc(Cl)cc1` is -0.0633%; for `C/C(=N\N=C(N)N)c1cccc(Cl)c1` it is 9.67%. As for `O=C(CNS(=O)(=O)c1ccccc1)N1CCc2ccccc2C1`, the inhibition was -1%. `Cn1c(=O)c2c(nc(NCC3CCCO3)n2Cc2cccc(Br)c2)n(C)c1=O` (configuration not stated): the inhibition is 2.34%. Turning to `CN(C)S(=O)(=O)N1CCN(c2ccc([N+](=O)[O-])c(NC3CC3)c2)CC1`, the inhibition was -5.83%. The figure for `NC(=O)C[n+]1ccc(/C=N/O)cc1` is -7.01%; for `CCCCCCCC[n+]1cccc(C(=O)N(CC)CC)c1` it is -7.45%; for `CC(C)(C)C(=O)C[n+]1ccc(C(N)=O)cc1` it is -7.77%.

With `CCN(CC)C(=O)C[n+]1ccc(C(N)=O)cc1`, the inhibition was -3.67%. On to `CN(C)C(=O)C[n+]1ccc(/C=N/O)cc1`, for which the inhibition is -5.57%. The figure for `CCCCCCCCCC[n+]1cccc(C(=O)N(CC)CC)c1` is 8.08%; for `O=C(c1ccc(F)cc1)N1CCN(C2CC3CCC2C3)CC1` (configuration not stated) it is -3.63%; for `O=C(Nc1ccc2ccccc2n1)c1ccccc1Br` it is -4.26%. `CCC(C)NC(=O)CCC(=O)NNc1nc2ccccc2c2nc(C)nn12` (configuration not stated): the inhibition is 10.9%. On to `CCn1cc(NC(=O)CCl)c(C)n1`, for which the inhibition is -1.91%. As for `CC(C)(C)OC(=O)N1CCC(c2c(C(=O)NCC3CCN(C4CCCC4)C3)cnn2-c2ccccc2)CC1` (configuration not stated), the inhibition was 4.93%. The figure for `Oc1ccc(/C=N/Nc2nccnc2Cl)cc1` is -3.22%; for `Oc1ccccc1/C=N/Nc1nccnc1Cl` it is -1.82%; for `O=C(COc1ccc(Br)cc1)N(Cc1ccccc1)c1ccccn1` it is 12.3%. For `COc1ccc(NC(=O)CSCC(=O)N(C)CC(=O)Nc2ccc(Cl)c(C(F)(F)F)c2)cc1`, the inhibition was 5.95%. `O=C(CCN1C(=O)c2ccccc2S1(=O)=O)N1CCN(c2cccc(Cl)c2)CC1`: the inhibition is 0.17%. Next, `COc1cc(/C=N/NC(=O)c2ccc(C)nc2)cc([N+](=O)[O-])c1O`: 2.56%. Turning to `O=C(N/N=C/c1ccc(O)c([N+](=O)[O-])c1)C(O)(c1ccccc1)c1ccccc1`, the inhibition was 4.8%. For `COc1cc([N+](=O)[O-])cc(/C=N/NC(=O)c2cc(C)nc3ccccc23)c1O`, the inhibition is 21.1%. Take `O=C(N/N=C/c1cccc([N+](=O)[O-])c1O)C(O)(c1ccccc1)c1ccccc1`: the inhibition is 2.48%.

On to `O=C(N/N=C/c1cc([N+](=O)[O-])ccc1O)Nc1ccccc1`, for which the inhibition was 17.7%.

As for `COc1cc([N+](=O)[O-])cc(/C=N/NC(=O)c2ccc(C)nc2)c1O`, the inhibition was 18.7%. The figure for `COc1cc(/C=N/NC(=O)c2cccnc2)ccc1OC(=O)c1ccc([N+](=O)[O-])cc1` is 5.86%; for `COc1cc([N+](=O)[O-])cc(/C=N/NC(=O)c2cncc(Br)c2)c1O` it is 12.7%; for `CCc1ccc(NC(=S)N(CCCN2CCN(C)CC2)Cc2cccs2)cc1` it is 0.49%.

With `Cc1nnc(SCC(=O)c2c(N)n(Cc3ccccc3)c(=O)n(C)c2=O)n1C`, the inhibition was -13.4%. Turning to `CC(=O)N(c1ccccc1C)S(=O)(=O)c1ccc(Cl)cc1`, the inhibition is -12.6%.

`O=C(Nc1ccccc1)c1ccc(=O)n(Cc2ccc(F)c(F)c2)c1`: the inhibition is -6.26%. Consider `CCOC(=O)N1CCc2c(sc3c2c(=O)n(Cc2ccccc2)c(=O)n3Cc2ccc(C)cc2)C1`, for which the inhibition was -2.36%. For the compound `CSc1ccccc1C(=O)C1CCCN(C(=O)c2csnn2)C1` (configuration not stated), the inhibition is -11.4%. Turning to `COc1ccc(C(=O)NC2CC2)cc1OC1CCN(Cc2ccc(F)cc2Cl)CC1`, the inhibition was -3.14%. With `CC(O)(C#CCN1CCCC1)c1ccccc1` (configuration not stated), the inhibition is -6.56%.

Take `CCOC(=O)Cc1csc(NC(=O)c2sc3nc4ccc(C)cc4cc3c2N)n1`: the inhibition was -5.8%. Regarding `Cn1c(-c2ccc3c(c2)OCO3)cnc1NCc1cccc(Cl)c1`, the inhibition was 2.65%. As to `Cc1ccc(CNc2ncc(-c3ccc4c(c3)OCO4)n2C)cc1`, the inhibition is -2.15%.

Consider `Cc1ccccc1Nc1nnc(SCC(=O)N(C)C2CCS(=O)(=O)C2)s1` (configuration not stated), for which the inhibition is -26.7%.

As to `Cc1cccc(NC(=O)C2CCCN(S(=O)(=O)c3cccc4nsnc34)C2)c1` (configuration not stated), the inhibition is 11%. Take `COc1ccc(NC(=O)C2CCCN(C(=O)Nc3ccc(OC)cc3)C2)cc1` (configuration not stated): the inhibition is 13.2%.

Take `O=C(NNc1ccccn1)C(=O)NNS(=O)(=O)c1ccc(F)cc1`: the inhibition is -7.54%. For `Cc1ccc(S(=O)(=O)NNC(=O)C(=O)NNc2ccccn2)cc1`, the inhibition is 1.07%.

As for `CCOc1ccc2c(c1)OC(c1ccc(C)cc1)(C(F)(F)F)NC2=O` (configuration not stated), the inhibition was 2.02%.

Take `COC(=O)c1c(NC(=O)CSc2nnc(Cn3nnc4ccccc43)n2C)sc(C)c1C`: the inhibition was 8.24%. Next, `Cc1sc2nc(CSc3nc4ccccc4s3)[nH]c(=O)c2c1C`: -8.83%. As to `COc1ccc(NS(=O)(=O)c2cc(OC)ccc2OC)cc1`, the inhibition was -1.85%.

For the compound `Fc1ccccc1C1CC(c2ccco2)=Nc2ccccc2S1` (configuration not stated), the inhibition was 9.62%.

Consider `CC(=O)NC1Sc2ccccc2N=C1c1ccccc1` (configuration not stated), for which the inhibition is -15.8%. Regarding `Cc1ccc(Cl)cc1N(CC(=O)N1CCCCCC1)S(C)(=O)=O`, the inhibition is -3.02%.

For the compound `Oc1ccc(CN2CCCCC2)c2cccnc12`, the inhibition was -7.91%.

Regarding `CCCOCc1ccc(O)c2ncccc12`, the inhibition was 16.8%. As to `O=[N+]([O-])c1cc(CN2CCN(c3ccccc3)CC2)c(O)c2ncccc12`, the inhibition was 4.63%. For `CCOc1cccc(CN2CCN(c3cccc(C(F)(F)F)c3)CC2)c1O`, the inhibition is -5.55%. As for `Oc1ccc2ccccc2c1CN1CCN(c2ccccc2)CC1`, the inhibition is 2.7%.

With `CC(C)COCc1ccc(O)c2ncccc12`, the inhibition was 1.72%.

Take `O=S(=O)(c1ccc(Cl)cc1)N1CCN(Cc2ccc(O)c3ncccc23)CC1`: the inhibition was -17.9%.

`c1ccc(N2CCN(Cc3ccnc4ccccc34)CC2)cc1`: the inhibition is -4.89%. Consider `O=C(N/C(=C/c1ccco1)C(=O)N1CCOCC1)c1ccccc1Br`, for which the inhibition was 7.88%.
